Screens: PubChem BioAssay, Broad Institute
Only a sample is shown.
Vaccinia inh: blocks a specific stage of Vaccinia orthopoxvirus infection, primary screen, cell-based, single point; Vaccinia-infected cells, mCherry/Venus stage reporter fluorescence; stronger effect = lower value; activity change (mCherry), % (test concentration not listed); 0.01% of 89,000 active; AID 1053133, 2014; in the data active = activity change below about -37%, passing the limit was not always enough; tested in A549 cells
Large screens that a line does not name were inactive.

CO[C@H]1CN(C)C(=O)c2ccc(NS(=O)(=O)c3ccccc3Cl)cc2OC[C@@H](C)NC[C@@H]1C	none
CCCNC(=O)N1C[C@H](C)[C@H](OC)CN(C)C(=O)c2ccc(NC(=O)CCC)cc2OC[C@@H]1C	none
CN(C)C(=O)c1ccc(-c2ccc3c(c2)[C@H]2[C@H](CCN2C(=O)c2ccccc2)[C@H](CO)N3)cc1	none
COc1ccc(CN(C)C[C@H]2OCCCC[C@H](C)Oc3ccc(N(C)C)cc3C(=O)N([C@H](C)CO)C[C@@H]2C)cc1	none
Cc1ccc(S(=O)(=O)Nc2cccc3c2O[C@@H](CN(C)Cc2ccc(-c4ccccc4)cc2)[C@H](C)CN([C@@H](C)CO)C3=O)cc1	none
C[C@@H]1CN([C@@H](C)CO)C(=O)c2cccc(NS(C)(=O)=O)c2O[C@@H]1CN(C)Cc1ccc(C(=O)Nc2ccccc2N)cc1	none
C[C@@H]1CN([C@@H](C)CO)S(=O)(=O)c2ccc(C#CCN(C)C)cc2O[C@@H]1CN(C)Cc1ccccc1	none
C[C@H]1CN([C@@H](C)CO)C(=O)Cc2cc(NC(=O)c3ccncc3)ccc2O[C@H]1CN(C)Cc1ccc(Cl)c(Cl)c1	none
O=C(Nc1ccccc1)N1C[C@H]2[C@@H](c3ccccc31)[C@@H](CO)N2C(=O)c1ccncc1	none
CCCC#Cc1cnc2c(c1)C(=O)N([C@H](C)CO)C[C@H](C)[C@@H](CN(C)C(=O)C1CCOCC1)O2	none
CO[C@H]1CN(C)C(=O)c2cc(NC(=O)c3cnccn3)ccc2OC[C@H](C)N(C(C)=O)C[C@@H]1C	none
O=C(Nc1ccccc1)N[C@@H]1CC[C@@H](CCn2cc(-c3ccccc3F)nn2)O[C@H]1CO	none
Cc1noc(C)c1NC(=O)N(C)C[C@H]1Oc2c(NC(=O)CCCCCC(=O)Nc3ccccc3N)cccc2C(=O)N([C@@H](C)CO)C[C@@H]1C	none
CC(C)NC(=O)N(C)C[C@H]1OCCCC[C@H](C)Oc2ccc(NS(=O)(=O)c3cn(C)cn3)cc2C(=O)N([C@@H](C)CO)C[C@H]1C	none
O=C(C[C@@H]1CC[C@@H]2[C@H](COC[C@@H](O)CN2C(=O)Nc2ccc(F)cc2)O1)NCCc1ccccc1	none
Cc1noc(C)c1NC(=O)Nc1ccc2c(c1)C(=O)N([C@H](C)CO)C[C@H](C)[C@H](CN(C)CC1CCCCC1)OCCCC[C@H](C)O2	none
O=C(C[C@H]1CC[C@H](NC(=O)Nc2cccc(F)c2)[C@H](CO)O1)NCC1CC1	none
COc1ccc2c3c([nH]c2c1)[C@H](CO)N(Cc1ccccc1)CC31CCN(C(=O)Nc2cccc(F)c2)CC1	none
C[C@@H]1CCCCO[C@H](CN(C)C(=O)Nc2ccc(F)cc2)[C@H](C)CN([C@@H](C)CO)C(=O)c2cc(NS(C)(=O)=O)ccc2O1	none
O=S(=O)(N[C@@H]1CCCN(Cc2ccc(OCCO)cc2)C1)c1cccc2cccnc12	none
Cc1noc(C)c1NC(=O)N[C@H]1CC[C@H](CC(=O)Nc2ccc(-c3ccccc3)cc2)O[C@H]1CO	none
O=C(CC1CC1)Nc1ccc2c(c1)[C@@H]1C[C@@H](CC(=O)N3CCCCC3)O[C@@H](CO)[C@@H]1O2	none
C[C@H]1CN([C@@H](C)CO)C(=O)c2cc(C#CCN(C)C)cnc2O[C@@H]1CN(C)C(=O)Cc1cccnc1	none
CN1CCN(C(=O)C[C@@H]2C[C@@H]3c4cc(NC(=O)NC5CCCC5)ccc4O[C@@H]3[C@H](CO)O2)CC1	none
CCCNC(=O)N1C[C@@H](C)[C@@H](OC)CN(C)C(=O)c2ccc(NC(C)=O)cc2OC[C@H]1C	none
C[C@@H]1CN([C@H](C)CO)C(=O)c2cc(C3=CCCC3)cnc2O[C@@H]1CN(C)C	none
COc1ccc2c3c([nH]c2c1)[C@H](CO)NCC31CN(C(=O)Nc2c(C)noc2C)C1	none
C/C=C/c1ccc2c(c1)O[C@H](CN(C)C(=O)Nc1ccccc1)[C@H](C)CN([C@H](C)CO)S2(=O)=O	none
C[C@H]1CN([C@@H](C)CO)C(=O)c2cc(-c3cccc(C#N)c3)cnc2O[C@@H]1CN(C)Cc1ccccc1	none
C[C@H]1CN([C@@H](C)CO)C(=O)c2c(c3ccccc3n2C)-c2ccccc2CO[C@@H]1CN(C)CC1CC1	none
CN(C)C(=O)c1ccc(-c2ccc3c(c2)[C@@H]2[C@@H](CCN2Cc2ccc4c(c2)OCO4)[C@H](CO)N3)cc1	none
C[C@H]1CN([C@@H](C)CO)C(=O)CCCn2nncc2CO[C@@H]1CN(C)C(=O)CCCN(C)C	none
C[C@H]1CN([C@@H](C)CO)C(=O)c2cc(C3=CCCC3)cnc2O[C@H]1CN(C)C(=O)Nc1cccc(F)c1	none
O=C(C1CC1)N1CC(=O)N2[C@H](C1)[C@@H](c1ccc(C#CCc3ccccc3)cc1)[C@@H]2CO	none
N#C[C@H]1[C@@H](c2ccc(C3=CCCC3)cc2)[C@H](CO)N1C(=O)NC1CCCCC1	none
CCC(=O)N1C[C@@H](C)[C@H](OC)CN(C)C(=O)c2ccc(NC(=O)c3ccccc3)cc2OC[C@H]1C	none
C[C@@H]1CN([C@H](C)CO)C(=O)c2cccc(NS(=O)(=O)c3cccs3)c2O[C@@H]1CN(C)S(=O)(=O)c1ccc(Cl)cc1	none
CN(C)CCCNC(=O)[C@@H]1[C@@H](CO)[C@@H]2Cn3c(ccc(-c4cccc(F)c4)c3=O)[C@H]1N2	none
O=C(N[C@@H]1CC[C@H](CC(=O)N2CCOCC2)O[C@H]1CO)c1ccccn1	none
COc1ccc(S(=O)(=O)Nc2ccc3c(c2)C(=O)N([C@@H](C)CO)C[C@H](C)[C@@H](CN(C)C(=O)NC(C)C)OCCCC[C@@H](C)O3)cc1	none
O=C1[C@H](Cc2ccccc2)CCn2cc(nn2)COCC2CCCN12 (some centres not stated)	none
CO[C@@H]1CN(C)C(=O)c2ccc(NC(C)=O)cc2OC[C@H](C)N(C(=O)Cc2cccnc2)C[C@H]1C	none
CCCN(C)C[C@@H]1OCCCC[C@@H](C)Oc2ccc(NS(=O)(=O)c3ccc(F)cc3)cc2C(=O)N([C@H](C)CO)C[C@@H]1C	none
C[C@@H]1CN([C@@H](C)CO)C(=O)c2cc(NC(=O)Nc3ccc4c(c3)OCO4)ccc2O[C@@H]1CN(C)Cc1ccc(C(=O)O)cc1	none
COCC(=O)Nc1ccc2c(c1)OC[C@H](C)N(C(=O)NC(C)C)C[C@H](C)[C@H](OC)CN(C)C2=O	none
C[C@H]1CN([C@@H](C)CO)C(=O)c2cc(NC(=O)Nc3ccccc3)ccc2O[C@@H]1CN(C)C	none
C[C@H]1CCCCO[C@@H](CN(C)C(=O)C2CCCCC2)[C@@H](C)CN([C@@H](C)CO)C(=O)c2cc(NC(=O)CCC(F)(F)F)ccc2O1	none
CC(C)C#Cc1cnc2c(c1)C(=O)N([C@@H](C)CO)C[C@H](C)[C@@H](CN(C)Cc1ccccc1)O2	none
C[C@H]1CN([C@@H](C)CO)C(=O)Cc2cc(NC(=O)C3CCCCC3)ccc2O[C@H]1CN(C)Cc1ccc(C(=O)O)cc1	none
C[C@H](CO)N1C[C@H](C)[C@H](CN(C)C(=O)NC2CCCCC2)Oc2c(NC(=O)c3ccncc3)cccc2C1=O	none
Cc1ccccc1S(=O)(=O)N1C[C@@H](O)COC[C@H]2O[C@H](CC(=O)N3CCC(Cc4ccccc4)CC3)CC[C@@H]21	none
C[C@@H]1CN([C@@H](C)CO)S(=O)(=O)c2ccc(C#Cc3ccncc3)cc2O[C@H]1CN(C)S(=O)(=O)c1ccc(F)cc1	none
CC(C)NC(=O)NCC[C@H]1CC[C@H](NC(=O)CCN2CCCCC2)[C@H](CO)O1	none
O=C(NCC[C@@H]1CC[C@@H](NC(=O)c2cccnc2)[C@H](CO)O1)Nc1ccc(C(F)(F)F)cc1	none
